Data on 91 compounds can be found in PubChem BioAssay AID2314 (National Center for Advancing Translational Sciences (NCATS), 2010).

The whole screen tested about 300,000 compounds, of which about 37,000 (12%) were called active. Cut-off read from the data, not from the text of the source: active = max response mostly above about 13% (no sharp cut-off); inactive = mostly below about 14%. The sample as a whole holds a higher share of actives than the screen did.

This test can be described thus: Cycloheximide Counterscreen for Small Molecule Inhibitors of Shiga Toxin. Note: read at 38.3 µM for the half of the compounds with a filed dose; 0% is about no effect. To be noted: cell reporter, cycloheximide protein synthesis inhibition counterscreen; active compounds read high. Background: A counterscreen serves to expose hits that act by an unwanted route or on another target.
With `CCc1nc(C)cn1S(=O)(=O)c1cc([N+](=O)[O-])ccc1Cl`, the max response is -1.54% (inactive). On to `O=c1nc(N/N=C/c2ccco2)cn[nH]1`, for which the max response is 35.1% (active). Consider `COc1ccc(-c2cc(=O)oc3cc(OC(C)C(=O)Nc4ccc(CN5CCOCC5)cc4)ccc23)cc1` (stereo unspecified), for which the max response was -4.69% (inactive). Under `CN(C(=O)CSc1nncc2ccccc12)C1CCCCC1` stands 30.4% (active); under `COc1ccc(N(CC(=O)NC2CCCCC2)S(=O)(=O)c2c(C)[nH]c(=O)[nH]c2=O)cc1`, -1.68% (inactive).

Consider `Cc1cc(C)c(C#N)c(SCc2ccc3c(c2)OCO3)n1`, for which the max response was -2.14% (inactive).

With `O=C(C1CCCO1)N1CCN(C(=S)NC2CC2)CC1` (stereo unspecified), the max response was -1.72% (inactive).

As for `COCCCn1c(SCc2cccc(OC)c2)nc2cc(OC)c(OC)cc2c1=N`, the max response is 6.77% (inactive). Next, `CC1CCN(c2ccc([N+](=O)[O-])c(SCCO)c2)CC1`: 1.83% (inactive); `COc1ccc(C(=O)NNS(=O)(=O)c2ccc(C)cc2)cc1`: -1.39% (inactive). Under `Cc1ccc(-c2csc(NC(=O)c3cnccn3)n2)cc1C` stands 1.6% (inactive); under `Cn1c(=NC(=O)CSCC(=O)N2CCCCC2)sc2ccccc21`, 2.51% (inactive). With `O=C(COC(=O)Cc1ccccc1)Nc1ccc(F)cc1`, the max response is -1.31% (inactive). Next, `O=C(CSCc1ccccc1)Nc1ccccc1`: 54.4% (active); `Cc1ccc(S(=O)(=O)N2CCC(C(=O)NCC3CCCO3)CC2)cc1` (stereo unspecified): -2.91% (inactive). With `Cc1ccc(F)c(NC(=O)CCOc2ccccc2C)c1`, the max response is 6.62% (inactive). Turning to `CCOC(=O)C1CCN(C(=O)C2CCCN(S(=O)(=O)c3ccc(OC)c(Cl)c3)C2)CC1` (stereo unspecified), the max response is -4.35% (inactive). For the compound `COc1ccc2oc(N)c(C=O)c(=O)c2c1`, the max response is 11.3% (inactive). Next, `Cc1ccccc1N(C(=O)CNC(=O)c1cccs1)C(C(=O)NC1CCCC1)c1ccncc1` (stereo unspecified): -8.35% (inactive). As for `Cc1ccc(-n2nc3cc(C)c(NC(=O)c4cccnc4)cc3n2)cc1`, the max response is 15.8% (active). Under `CCOc1ccccc1Nc1ccc(C(=O)O)cc1[N+](=O)[O-]` stands -4.22% (inactive); under `CCC(C(=O)OCC(=O)Nc1ccc(C(=O)Nc2ccc(OC)cc2)cc1)c1ccccc1` (stereo unspecified), 11.5% (inactive).

Consider `COc1ccc(C(=O)Nc2ccc(CN3CCOCC3)cc2)cc1`, for which the max response is 21.3% (inactive). Next, `CC(c1ccccn1)N(C)C(=O)c1ccc2nc(Cc3cccc(Cl)c3)oc2c1` (stereo unspecified): 52.7% (active); `COC(=O)c1nc(NC(=O)c2ccccc2)n[nH]1`: -3.23% (inactive). Next, `Cc1cccc(NC(=O)c2cc(N3C(=O)CCC3=O)ccc2Cl)n1`: -1.19% (inactive); `Cc1noc(C)c1-c1ccc2ncnc(NCc3ccc4[nH]ccc4c3)c2c1`: 56.1% (active); `N#CC1(C#N)C(C(=O)C23CC4CC(CC(C4)C2)C3)C12CCOCC2` (stereo unspecified): 2.45% (inactive). As for `CN(CC(=O)Nc1ccc(Cl)cc1)C(=O)CNC(=O)c1ccc2ccccc2c1`, the max response is 24.6% (active). In the case of `O=C(Nc1ccccc1-c1nc2ccccc2[nH]c1=O)c1cccs1`, the max response was 0.926% (inactive). Next, `CCn1c(SCC(=O)Nc2ccc(Br)cc2)nc2sc3c(c2c1=O)CCN(C)C3`: 9.46% (inactive); `COCCn1c(SCC(=O)Nc2cc(OC)ccc2OC)nc2c(c1=O)SC(C)C2` (stereo unspecified): -1.66% (inactive); `Cc1cc(C)n(CCC(=O)N2CCN(S(=O)(=O)c3ccc(C)c(C)c3)CC2)n1`: -4.77% (inactive). Next, `Cc1cc(S(=O)(=O)NC2CCCC2)ccc1-n1cnnn1`: -1.68% (inactive); `CC(=O)N1CCSc2ccc(S(=O)(=O)N3CCC(C)CC3)cc21`: 11.3% (inactive). `O=C(CNc1cccc(S(=O)(=O)N2CCCCC2)c1)Nc1ccccc1F`: the max response was -2.83% (inactive).

For `COCCN1C(=O)C(=O)/C(=C(/O)c2ccc(S(=O)(=O)N3CCCCC3)cc2)C1c1ccc(OC)c(OC)c1` (stereo unspecified), the max response is -1.21% (inactive).

As to `CCOC(=O)Nc1ccc(NC(=O)OCC)cc1`, the max response is 38.2% (active).

With `COc1ccc(S(=O)(=O)N2CCN(c3ccc(F)cc3)CC2)cc1-c1noc(C)n1`, the max response is 10.5% (inactive). Under `CC(=O)Cc1nsc(NC(=O)c2ccc(Cl)cc2Cl)n1` stands 27.8% (inactive); under `Cc1cc2c(c(=O)n1C)C(C(C)C)C(C#N)=C(N)O2` (stereo unspecified), -2.6% (inactive). Next, `Cc1ccc(N2CCN(C3=NC(=O)/C(=C\c4cccs4)S3)CC2)cc1`: 3.49% (inactive); `Cc1ccc(NC(=S)NCCc2ccc(Cl)cc2)c(C)c1`: 13.7% (active); `CC(=O)c1c(C)oc2ccc(NS(=O)(=O)c3ccccc3)cc12`: -4.79% (inactive).

On to `CCOC(=O)c1ccc(NC(=O)Cc2cccs2)cc1`, for which the max response was 33% (active). Under `CCOC(=O)C1CCN(c2ccc(C(=O)O)cc2[N+](=O)[O-])CC1` stands -2.89% (inactive); under `Cc1c(C(=O)NC(=S)NCc2cccnc2)oc2ccccc12`, 6.33% (inactive); under `Cc1cc(=O)n2[nH]c(-c3cccc(Cl)c3)cc2n1`, 6.54% (inactive). Under `Cn1c(=O)c([N+](=O)[O-])c(Oc2ccccc2)c2ccccc21` stands -2.35% (inactive). Under `NC(=O)c1ccc(NC(=O)COC(=O)c2c3c(nc4ccccc24)/C(=C\c2ccc4c(c2)OCO4)CCC3)cc1` stands 38.8% (active); under `COc1cccc2sc(N(CCCN(C)C)C(=O)C(c3ccccc3)c3ccccc3)nc12`, -11.2% (inactive). On to `COc1ccc(C(=O)Cc2cnn(-c3ccccc3)c2)c(O)c1`, for which the max response was 39.4% (active). Consider `COC(C(=O)Nc1ccc(C(C)=O)cc1)c1ccccc1` (stereo unspecified), for which the max response was -2.94% (inactive).

For `CC(C)OC(=O)c1c(NC(=O)c2ccco2)sc2c1CCCC2`, the max response is -0.728% (inactive). As for `Cc1ccc(OCC(=O)Nc2ccccc2C(=O)NC2CC2)cc1C`, the max response is -1.62% (inactive). Under `CCOc1ccc(S(=O)(=O)NCCCn2ccnc2)cc1NC(C)=O` stands -3.29% (inactive). For `COc1ccc(NC(=O)C(=O)NCC(=O)Nc2cccc(C(F)(F)F)c2)cc1`, the max response is -1.93% (inactive). Regarding `CCC(=O)c1c[nH]c(C(=O)NCC2CCCO2)c1` (stereo unspecified), the max response was -0.953% (inactive).

Take `CS(=O)(=O)Nc1cccc(-c2cn3ccccc3n2)c1`: the max response is 19.3% (active). Regarding `Cc1nc(SCC(=O)NC2CCCC2)[nH]c(=O)c1C`, the max response was 0.618% (inactive). For `CCOC(=O)C1(CCOc2ccccc2)CCN(Cc2cc(OC)cc(OC)c2)CC1`, the max response is -1.48% (inactive). Take `Cc1cc(C)nc(NC(=O)c2cccc([N+](=O)[O-])c2)c1`: the max response was -2.71% (inactive). Take `CCn1ccnc1CNC(=O)CC1C(=O)NCCN1CCCc1ccccc1` (stereo unspecified): the max response is -2.05% (inactive). As to `CC(=O)N1c2ccc(S(=O)(=O)NCCC(=O)N(C)C3CCCCC3)cc2CC1C` (stereo unspecified), the max response is 10.2% (inactive).

As to `COc1ccc2c(C(=O)c3ccc(C)cc3)n(CCC(N)=O)[n+]([O-])c2c1`, the max response is 7.82% (inactive). `CC(C)(O)C#Cc1ccc(CN2CCC(CO)(CCc3ccccc3)CC2)cc1`: the max response is -2.91% (inactive).

As to `CCC(C)NC(=O)CSC1=Nc2ccccc2C2=NC(CCC(=O)NCc3ccco3)C(=O)N12` (stereo unspecified), the max response is 0.985% (inactive). Next, `Cn1c(SCC(=O)Nc2ccc(Cl)cc2)nc(O)cc1=O`: -0.536% (inactive); `COc1ccc(CCNC(=O)CSCc2ccc(Br)cc2)cc1OC`: 1.16% (inactive); `COc1ccc(OCC(O)CN(C)C(=O)C(C)Oc2ccccc2)cc1` (stereo unspecified): -1.78% (inactive).

Consider `CCc1ccc(NC(=O)C(=O)N/N=C(\C)CC(=O)NCCOC)cc1`, for which the max response was 20.1% (inactive). Take `Cc1ccc(C(=O)NCCc2nnc(SCC(=O)Nc3cccc(C(=O)O)c3)n2C)cc1`: the max response was -0.755% (inactive). Next, `COc1ccccc1NC(=O)COc1ccc(C(=O)OCC(=O)N(C(C)C)C(C)C)cc1OC`: -3.62% (inactive); `CSc1cccc(NC(=S)N(Cc2ccccc2)Cc2ccccn2)c1`: 7.83% (inactive). Under `COc1ccccc1CN1CCN(Cc2cc(OC)c(OC)cc2OC)CC1` stands 3.57% (inactive).

For the compound `O=C(c1cc(C(=O)N2CCN(c3ccc(F)cc3)CC2)cc([N+](=O)[O-])c1)N1CCN(c2ccc(F)cc2)CC1`, the max response was 1.24% (inactive). Under `CCCc1nc(SCC(=O)N2CCCC2)c2c(=O)n(C)c(=O)n(C)c2n1` stands -1.08% (inactive); under `COc1ccc(C(=O)NC2CCN(C(=S)NCCc3ccccc3)CC2)cc1`, -2.31% (inactive). Under `CC1(C)Cc2c(cnn2-c2cccc(F)c2)C(NC(=O)c2cc[n+]([O-])cc2)C1` (stereo unspecified) stands -3.06% (inactive); under `CCC(=O)Nc1nc(C)c(C(=O)Nc2cccc(Cl)c2)s1`, 16.2% (active); under `Cc1ccc(OC(=O)c2cncc(Br)c2)c(C)c1`, -1.19% (inactive). Next, `COC(=O)c1c(NC(=O)C(=O)N2CCCCC2)sc2c1CC(C)(C)OC2`: -2.72% (inactive); `COC(=O)c1ccc(NC(=O)c2cc(Cl)ccc2OC)cc1`: 0.237% (inactive). `O=C(O)Cc1sc(-c2ccccc2)nc1-c1cccs1`: the max response is 16.4% (inactive). As to `O=c1[nH]c2ccc(S(=O)(=O)N3CCCC3)cc2[nH]1`, the max response was -1.27% (inactive).

Consider `CCOC(=O)c1cn[nH]c1NC(=S)Nc1ccccc1`, for which the max response was 67.1% (active). In the case of `CC(NC(=O)c1cc2cc(Cl)ccc2oc1=N)c1ccccc1` (stereo unspecified), the max response was -1.94% (inactive). On to `Cc1ccc(-n2c(-c3ccc(Cl)cc3)n[nH]c2=S)cc1`, for which the max response is -1.99% (inactive). With `O=C1Nc2cc(C(=O)N3CCC(N4CCCCC4)CC3)ccc2S/C1=C\c1ccccc1`, the max response was -5.33% (inactive). Under `COc1ccc2ccccc2c1CNCc1ccccn1` stands 20.7% (active); under `Cc1cc(Cl)c(S(=O)(=O)NCC2CCCO2)cc1OCC(N)=O` (stereo unspecified), -0.524% (inactive).
